UHRF1 binding: blocks human UHRF1 binding to methylated DNA; Q96T88; UHRF1 binding to methylated oligo, TR-FRET; inhibition, % at 4.4 µM; 0.75% of 370,000 active; AID 687016; in the data active = inhibition above about 21%;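 note: UHRF1 SRA domain binding a hemimethylated CpG hairpin DNA probe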
PRMT1 FP inh: inhibitors of human PRMT1. recombinant PRMT1, activity-based probe fluorescence polarization. inhibition, % at 2.79 µM. 1.3% of 370,000 active;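 active = inhibition above about 21% made by adding two undisclosed values, limit read from the data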
Target sequence (Q99873 whole entry, looked up): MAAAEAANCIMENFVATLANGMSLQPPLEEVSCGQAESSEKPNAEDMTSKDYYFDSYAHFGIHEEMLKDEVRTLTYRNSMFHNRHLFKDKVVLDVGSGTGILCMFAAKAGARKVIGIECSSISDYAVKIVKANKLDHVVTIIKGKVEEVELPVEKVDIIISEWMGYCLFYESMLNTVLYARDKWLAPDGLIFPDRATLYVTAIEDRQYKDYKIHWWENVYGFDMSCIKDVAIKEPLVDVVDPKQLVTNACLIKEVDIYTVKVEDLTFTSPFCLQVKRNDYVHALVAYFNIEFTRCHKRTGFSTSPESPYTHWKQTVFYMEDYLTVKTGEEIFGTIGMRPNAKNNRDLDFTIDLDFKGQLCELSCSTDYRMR
MBD2 DNA inh: inhibitors of human MBD2 binding to methylated oligonucleotide. 0.31% of 370,000 active. TR-FRET. inhibition, % at 4.4 µM. AID 686964; in the data active = inhibition above about 13%
PfM18AAP inh: blocks P. falciparum M18 aspartyl aminopeptidase; recombinant PfM18AAP, H-Glu-NHMec fluorogenic cleavage; inhibition, % at 7.35 µM; 1.2% of 290,000 active;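 active = inhibition above the campaign mean inhibition over all tested compounds plus 3 SD, cut at about 28% in these data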
PfG6PD inh: PfG6PD (Plasmodium falciparum) enzyme inhibition; PfGluPho enzyme, NADPH resazurin-diaphorase fluorescence; inhibition, % at 20 µM; 0.78% of 350,000 active; AID 504690;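 active = inhibition reaching at least a set limit at 20 µM in the primary screen, cut at about 59% in these data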
PRMT1 inh conf: confirmation of human PRMT1 inhibitors; shares compounds with PRMT1 FP inh; recombinant His-PRMT1, activity-based probe fluorescence polarization; inhibition, % at 2.79 µM; 42% of 3,300 active;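 active = mean inhibition across replicates above the hit cutoff derived for the earlier primary screen, cut at about 22% in these data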
A number is an active result; – = inactive; · = no result given. Sampled rows, rich in hits. Any-hit rate of the full collection: about 3.3%.

SMILES	UHRF1 binding	PRMT1 FP inh	MBD2 DNA inh	PfM18AAP inh	PfG6PD inh	PRMT1 inh conf
C[N+]1=C(N)NC2=C3CCCCC3n3c(=O)n(-c4ccccc4)c(=O)n3C2C1 (stereo not drawn)	–	–	–	·	·	·
O=C(CSC1=Nc2ccccc2C2CC=NN12)Nc1ccc2c(c1)OCO2 (stereo not drawn)	–	41	–	–	–	28
CCCCOc1[nH]c2nc(-c3ccco3)n(Cc3ccco3)c(=N)c2c1C#N	–	35	–	–	–	32
COC(=O)[C@]12C[C@H](CC(=O)N3CCCC3)C(=O)N(CCc3ccc(OC)c(OC)c3)C1=C[C@H](C1CCCC1)O[C@@H]2C	–	–	–	·	·	·
Nc1ncc(N=Nc2cc(C(=O)O)ccc2Cl)s1	–	26	–	29	–	29
O=C(CSc1nc2[nH]ncc2c(=O)[nH]1)c1ccc(Cl)cc1	–	–	–	–	·	·
N#C/C(=C\c1ccccc1)C(=O)N(c1ccccn1)C1CCCCC1	–	–	–	–	–	·
N#CC1=C(SCC(=O)c2ccccc2)NC2=C(C(=O)CCC2)C1c1ccco1 (stereo not drawn)	–	35	–	–	–	–
COC(=O)c1cc(C)oc1C	–	–	–	·	·	·
CCc1ccc(NC(=O)c2nc(S(=O)(=O)Cc3ccccc3)ncc2Cl)cc1	–	30.9	–	–	·	25.6
Oc1cc(O)c(CN2CCOCC2)cc1CN1CCOCC1	–	29	–	·	–	–
CCCn1c(/N=C/c2ccccc2O)nc2ccccc21	–	–	–	–	–	·
Cc1ccc(/C=C/C(=O)NCc2cccs2)o1	–	31.6	–	–	–	–
CC(=O)NCCN=Cc1sc2ccccc2c1O	–	40	–	–	–	30
O=C(O)c1ccccc1NC(=S)NC(=O)c1sc2ccccc2c1Cl	–	32	–	–	–	32
C#CCN(C[C@H]1[C@H](OC(=O)Nc2c(C)noc2C)[C@H](OC(=O)Nc2c(C)noc2C)CN(C(=O)OC(C)C)N1C(=O)OC(C)C)S(=O)(=O)c1ccc(C)cc1	–	–	–	·	·	·
NCC1CC2c3ccccc3C1c1ccccc12 (stereo not drawn)	–	–	–	–	–	·
O=c1c2ccccc2nc2sc3ccccc3n12	–	–	–	–	–	·
CN1CCc2c(sc(/N=C/c3ccco3)c2C(N)=O)C1	–	25.3	–	–	–	–
COc1ccc(-c2onc3ccc(Cl)cc23)cc1	–	30	–	–	–	–
O=C(O)c1ccc2c(=O)n3c(nc2c1)/C(=C/c1cccc(Cl)c1Cl)CC3	–	–	–	–	–	·
CCN1C(=O)/C(=C/C=C2/Sc3ccc4ccccc4c3N2CCO)SC1=S	–	44	–	50	–	–
O=S(=O)(c1ccccc1Br)N(Cc1cn(CC2CCCCC2)nn1)C1CC1	–	–	–	·	·	·
COc1ccccc1NC(CC(=O)c1ccccc1)C(=O)OCC(=O)c1ccc(C)c(C)c1 (stereo not drawn)	–	50.3	–	–	–	–
CC(=O)Nc1ccc(S[C@@H](CCN2CC[C@H](O)CCC2=O)c2ccccc2)cc1	–	36	–	·	–	28
SMILES	UHRF1 binding	PRMT1 FP inh	MBD2 DNA inh	PfM18AAP inh	PfG6PD inh	PRMT1 inh conf
O=C(NCc1ccco1)C1CCCN(S(=O)(=O)c2ccc([N+](=O)[O-])cc2)C1 (stereo not drawn)	–	–	–	·	·	·
N#C/C(=C/c1ccc(N2CCOCC2)o1)c1nc2ccccc2[nH]1	–	38	–	–	–	–
CCCCCCC/C=C(\C)[C@@H](O)[C@@H](C)C(=O)N1CCC[C@@H]1C(=O)O[C@H](C(=O)O[C@@H](C)C(=O)O)[C@@H](C)CC	–	–	–	·	·	·
Cn1cc(CN2CCC[C@H]2CO)c(-c2cccc(Cl)c2)n1	–	–	–	–	–	·
Cc1ccc(/C=c2\s/c(=C(/C#N)C(=O)N3CCCC3)n(Cc3ccco3)c2=O)s1	–	26	–	–	–	–
CCN(CC)CCSC(=O)C(c1ccccc1)c1ccccc1	–	75.6	–	·	·	40.1
C[C@H]1C(c2ccccc2F)O[C@]2(C[C@H](O)c3c(ccc4ccccc34)O2)C[C@@H]1O (stereo partly drawn)	–	–	–	·	·	·
Cc1ccc(N2C(=O)C3C4C=CC(CNC(=S)Nc5cccc(Cl)c5)(O4)C3C2=O)cc1 (stereo not drawn)	–	90.0	–	–	–	52.7
Cn1cc(Cl)c(C(=O)Nc2nc3ccc(Cl)cc3s2)n1	–	–	–	–	–	·
CS(=O)(=O)c1cc([N+](=O)[O-])c(Sc2nc3ccccc3[nH]2)c([N+](=O)[O-])c1	–	56	–	–	–	70
Cc1c(CN2CCCC(C)C2)c(O)n(CCO)c(=O)c1C#N (stereo not drawn)	–	–	–	–	–	·
COc1ccc(N2C(=O)CC(NCc3ccc(F)cc3)C2=O)cc1 (stereo not drawn)	–	65.8	–	–	–	–
COC(=O)CNc1ccc2c(c1)OCO2	–	36	–	31	–	–
CCCCCNC(=O)C(c1ccc(OC)cc1)n1c(=O)c(-c2ccco2)nc2ccccc21 (stereo not drawn)	–	28	–	·	·	–
Cc1[nH]nc2ncc(C(=O)c3cc(F)ccc3O)cc12	–	–	–	–	–	·
O=C1/C(=C\c2cccnc2)Sc2ccccc21	–	30.8	–	–	–	–
CCOc1ccc(-n2ccnc(SCC(=O)Nc3ccc(OC)cc3OC)c2=O)cc1	–	27	–	·	–	27
CCc1ccc(OCC(=O)Nc2nnc(-c3ccco3)s2)cc1	–	33.9	–	–	–	–
Cc1ccc2c(c1)[C@H]1[C@H](CO2)[C@H](c2ccccc2)[C@]2(C)C(=O)N(Cc3ccc(Cl)cc3)CC(=O)N12	–	–	–	·	–	·
Cc1ccc(-c2nc3cnccn3c2Nc2ccc3c(c2)OCCO3)o1	–	27	–	–	–	–
O=C(CC(Sc1ccccc1)c1cccs1)c1ccco1 (stereo not drawn)	–	80	–	–	–	83
Cc1[nH]n(-c2ccccc2)c(=S)c1C=Nc1ccc([N+](=O)[O-])cc1	–	87	–	51	98	96
COc1ccccc1-c1cc(C(F)(F)F)n2ncc(C(=O)N3CCc4ccccc4C3)c2n1	–	–	–	–	–	·
CC1CCc2c(sc(NC(=O)Cn3nc(C(F)(F)F)c4c3CCCCC4)c2C#N)C1 (stereo not drawn)	–	–	–	–	–	·
CN(C)c1ccc2nc3c(=O)[nH]c(=O)nc-3n(CC(O)C(O)C(O)CO)c2c1 (stereo not drawn)	–	80	–	–	–	55
SMILES	UHRF1 binding	PRMT1 FP inh	MBD2 DNA inh	PfM18AAP inh	PfG6PD inh	PRMT1 inh conf
CCc1nc2ccc(C(=O)N(C)C(C)C)cn2c1N(CC)Cc1cccc(Br)c1	–	–	–	·	·	·
O=C(CNc1cccc([N+](=O)[O-])c1)N/N=C/c1ccc(F)cc1	–	–	–	–	–	·
CC(=O)Nc1ccc(NC(=O)CCNS(=O)(=O)c2cccc3nsnc23)cc1	·	·	·	–	–	·
CCOC(=O)c1c(-c2ccco2)csc1N	–	25	–	–	–	–
CCn1c(CSc2nc3ccccc3s2)nnc1SCC(=O)c1ccc(Cl)cc1	–	–	–	–	–	·
COC(=O)[C@]12C[C@H](CC(=O)NCc3cccc4ccccc34)C(=O)N(Cc3ccc(Cl)cc3Cl)C1=C[C@H](COCc1ccccc1)O[C@@H]2C	–	68.4	–	·	·	–
CCC1(CC)Cc2ccccc2C(CC(=O)N2CCOCC2)=N1	–	35	–	–	–	31
CCOC(=O)c1c(-c2ccco2)csc1NC(=O)COC(=O)c1cnccn1	–	25	–	·	–	–
O=C(SCC(O)C(O)CS)c1cccs1 (stereo not drawn)	–	65	–	·	–	54
Cc1c(Cl)cnc(NC(=O)COC(=O)C(NC(=O)c2ccco2)C(C)C)c1Cl (stereo not drawn)	–	–	–	–	–	·

Screening results from PubChem.
